Only some compounds are listed: those with a hit (about 2.5% of all), similar ones and a draw of the others.
aSyn rescue – alpha-synuclein toxicity inhibition in yeast; Potency, µM (doses to about 46.1 µM), inactives show at the top dose growth rescue (activation), hits mostly activators; hit rate 0.14% among 370,000; Yeast expressing alpha-synuclein, growth rescue, BacTiter-Glo, 24 h; further: potency means the concentration at half of the fitted maximal effect; % of control where 0% means no effect; nearly all actives have a fitted effect of over 65% in size
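Galactose-induced alpha-syn yeast (OD600=0.02, raffinose-pregrown) + pinned cpd, 24 hr, 30 deg C; growth by BacTiter-Glo luminescence. Growth restoration scores as activation.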
CCT modulator – modulators of cytosolic chaperonin (CCT/TRiC) activity; purified chaperonin ATPase assay, HTRF ADP detection, 30 min; hit rate 0.3% among 360,000; AID 651819; activity change, % (concentration not given with the values), hits read low; in the data active means activity change below about -30%; further: on the % scale 0 is the no-effect control and ±100 the full control effect
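TRiC (40 or 20 nM final, by batch activity) in 30 mM Tris pH 7.4, 100 mM KCl, 5 mM MgCl2, 1 mM DTT was treated with compound at 76 uM single dose, then 10 uM ATP, 30 min at 37 °C. ADP was read by HTRF Transcreener.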
Mito fusion yeast – mitochondrial division inhibition or fusion activation; hit rate 0.23% among 320,000; S. cerevisiae fusion-defective mutant growth rescue, CellTiterGlo 48 h; Potency, µM (top dose mostly 46.1 µM), for inactives: at the top dose growth rescue (activation), actives largely listed as activators; AID 485298; further: potency means the concentration at half of the fitted maximal effect; % of control where 0% means no effect; nearly all actives have a fitted effect of over 45% in size
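Temperature-sensitive fusion-defective S. cerevisiae (e.g. fzo1-1, mgm1-5) were grown with compound in YPEG medium (3% ethanol, 3% glycerol) for 48 hours at 37C. Growth rescue was measured as viability by CellTiterGlo luminescence after 10 minutes at ambient.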
TDP43 rescue – rescues yeast growth from TDP-43 toxicity. TDP-43 expressing yeast growth rescue, BacTiter-Glo, 24 h. Potency, µM (doses to about 46.1 µM), for the others: at the top dose growth rescue (activation), actives largely listed as activators. hit rate 1.8% among 410,000. AID 652104; further: potency means the concentration at half of the fitted maximal effect; % of control where 0% means no effect; nearly all actives have a fitted effect of over 50% in size
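Cell-based yeast growth screen: TDP-43 expression induced in galactose, inoculum OD600=0.02 after raffinose pregrowth to mid-log. Read-out BacTiter-Glo luminescence at 24 hr, 30 deg C; inhibition of toxicity seen as signal increase.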
pAkt inh – inhibitors of Akt phosphorylation. AID 651550. hit rate 0.32% among 360,000. activity change, % for hits at 50 µM. Neuro2A IGF-stimulated pAkt S473 HTRF, 20 min; hits give low values; in the data active means activity change below about -80%; inconclusive means mostly about -51% to -80%; further: on the % scale 0 is the no-effect control and ±100 the full control effect
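Neuro2A cells in DMEM with 0.5% FBS, overnight at 37 deg C, given compound at single 50 µM final, then IGF (6 nM final) for 20 min at 37 deg C. Lysed; phospho-Akt Ser473 by HTRF after 24 h, 665/615 ratio.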
Anesthetic bind – binds horse apoferritin like a general anesthetic; P02791; hit rate 0.074% among 350,000; Potency, µM (doses to about 77.5 µM), for the others: at the highest dose activity change, negative = displacement, most hits filed as inhibitors; apoferritin/1-aminoanthracene competitive binding, fluorescence; further: potency means the concentration at half of the fitted maximal effect; on the % scale 0 is the no-effect control and ±100 the full control effect; nearly all actives have a fitted effect of over 20% in size
Target sequence (P02791 2-175 limits assumed): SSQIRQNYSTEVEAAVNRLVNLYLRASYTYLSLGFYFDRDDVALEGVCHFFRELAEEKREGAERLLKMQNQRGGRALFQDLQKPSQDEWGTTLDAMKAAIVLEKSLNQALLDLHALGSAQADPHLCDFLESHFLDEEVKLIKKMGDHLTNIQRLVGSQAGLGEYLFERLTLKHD
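Steps: apoferritin (10 uM) was premixed with half-saturated 1-AMA in PBS, compounds were pin-transferred, plates stood 10 min at room temperature, fluorescence was read at 380/535 nm, and curves were fitted with a Hill equation.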
Active calls of the source: *; i = inactive; u = inconclusive; x = not tested or not shown; ! = repeats disagree; [ ] = another dose, or the depositor's remark. Unless noted, the call rests on the fitted dose curve; in most records, active means well fitted curve in the direction sought with a large enough effect; inconclusive means small, poorly fitted or top-dose-only effect, or another doubt; inactive means no such curve, though single readings can be large; an effect the other way counts as inactive or inconclusive.

SMILES	aSyn rescue	CCT modulator	Mito fusion yeast	TDP43 rescue	pAkt inh	Anesthetic bind
CC1(Cc2cc(Cl)ccc2C(F)(F)F)C(=O)Nc2c(Cl)cccc21 (stereo not drawn)	0%	0	x	2%	i	x
Cc1ccc(Nc2nnc(SCC(=O)c3ccc(Br)s3)s2)c(C)c1	20%	1	u	u	i	-13%
COc1ccccc1NC(=O)CSc1nccc(-c2ccco2)n1	27%	-3	4%	16µM*	i	x
O=C(N/N=C/c1cccnc1)c1cc(-c2ccccc2)nc2ccccc12	1%	1	-9%	-6%	i	1%
COc1ccccc1/C=C1\C=Cc2ccccc21	-13%	x	x	x	x	x
COc1cc(-c2cc(=O)c3c(O)c(OC)c(OC)c(OC)c3o2)cc(OC)c1OC	25µM*	-4	5%	6%	i	-4%
O=C(Nc1nc(-c2ccccn2)cs1)C1CCCC1	17%	1	10%	20µM*	i	-12%
Cc1cc(Nc2nnnn2-c2ccccc2)n(-c2ccccc2)n1	-1%	0	0%	-6%	x	-13%
COc1cccc(CN(C)C(=O)c2ccc(N3CCCC3)c([N+](=O)[O-])c2)c1	-1%	-1	4%	20µM*	i	u
O=C1C=C(c2cc3ccccc3s2)C[C@@H](c2ccc(F)cc2)C1	1%	1	u	18µM*	i	x
COc1ccc(NC(=O)c2ccccc2OCC(=O)Nc2ccc(Br)cc2)cc1	2%	x	x	x	x	x
CC1CN(c2ccc(Cl)cc2)c2nc3c(c(=O)n(CC(=O)O)c(=O)n3C)n2C1 (stereo not drawn)	x	x	x	-10%	x	-2%
FC(F)(F)c1nc(Sc2ncccc2C(F)(F)F)n[nH]1	-12%	2	-10%	13µM*	i	-4%
N#Cc1c([N+](=O)[O-])cc([N+](=O)[O-])cc1S(=O)(=O)Cc1ccccc1	-64%	-2	0%	11µM*	i	x
Cc1ccc(-c2ccc(=O)n(Cc3cccc(Br)c3)n2)cc1	22µM*	0	5%	4%	i	u
Fc1ccc(CSc2nnc(-c3ccccn3)o2)cc1	-2%	-1	6%	13µM*	i	-24%
Cc1nc(NCCc2ccccc2)c2oc3ccccc3c2n1	-16%	-2	8%	11µM*	i	-18%
COn1cnnc1-c1ccccc1	0%	-1	2%	-5%	i	-2%
COc1ccc(/C=N/n2cnnc2SCCO)cc1OC	1%	-3	0%	-7%	i	-1%
O=C(NNc1nc2cc3c(cc2s1)OCO3)c1ccc(F)cc1	1%	2	5%	22%	i	-8%
c1ccc2c(c1)ncc1nncn12	x	x	x	10%	x	4%
O=C(Nc1ccccc1C(=O)Nc1ccc(Br)cn1)c1ccccc1Cl	2%[1.84 µM]	-2	u	20µM*	i	x
COc1ccc(C(=O)Oc2ccc(C(c3c(C)[nH][nH]c3=O)c3c(C)[nH][nH]c3=O)cc2)cc1	x	x	x	u	x	0%
CC(=O)Oc1c(Cl)c(N2CCOCC2)c(OC(C)=O)c2ccccc12	-1%	-4	0%	10µM*	i	-2%
CCN1CCN(C(=O)C2CCCN(S(=O)(=O)c3cc(Cl)ccc3Cl)C2)CC1 (stereo not drawn)	-1%	-1	-1%	8%	i	-3%
SMILES	aSyn rescue	CCT modulator	Mito fusion yeast	TDP43 rescue	pAkt inh	Anesthetic bind
C=CCc1cccc(/C=N/NC(=O)CNc2ccccc2OC)c1O	9%	1	20%	11µM*	i	u
S=c1[nH]nc2ccc3ccccc3n12	0%	2	x	13µM*	i	x
CCCCN=C1NN=C(c2ccc(C)c(C)c2)CS1	-3%	-4	-7%	14µM*	i	-22%
Cc1ccccc1NC(=O)COC(=O)CC1CCCC1	1%	2	9%	-20%	i	x
O=C(CSC1=NNC(c2ccccn2)S1)Nc1ccccc1 (stereo not drawn)	21%	0	-3%	13µM*	i	-12%
O=S(=O)(c1ccccc1)N1CCN=C1SCc1c(F)cccc1Cl	7%	0	-10%	11µM*	i	40%
Cc1ccc(NC(=O)c2c(C)oc3ccc(O)c(CN4CCN(Cc5ccccc5)CC4)c23)cc1	x	x	x	-1%	x	-6%
OCCCc1cn(-c2ccccc2)c2ccccc12	24%	-1	17%	13µM*	i	-5%
Cc1cc(C)c(NC(=O)C2CCCN2C)c(C)c1 (stereo not drawn)	2%	1	-2%	-2%	-101%*	-9%
O=C(CCC(=O)OCCCC(F)(F)C(F)(F)F)NC1CCCCC1	-5%	-2	0%	-18%	i	-4%
Cc1nc(/C(N)=N/OC(=O)c2ccccc2Cl)c(C(F)(F)F)o1	0%	-3	3%	28%	i	-5%
CNc1c(C(=O)O)ccc2c1C(=O)c1ccccc1C2=O	-7%	0	-3%	-9%	i	-3%
O=C(C1CCC(=O)N(C2CCCCCC2)C1)N1CCN(c2ccccc2Cl)CC1 (stereo not drawn)	10%	0	11%	35µM*	i	-20%
CCc1nc(SCC(=O)NCCc2ccccc2)c2oc3ccccc3c2n1	1%	3	3%	7%	-103%*	-8%
COc1ccc(NC(=O)c2ccco2)cc1NC(=O)c1cccc(OC(C)C)c1	1%	1	7%	13µM*	i	u
Cn1c(=O)n(CC(N)=O)c(=O)c2c1nc1n2CCCN1Cc1ccccc1	0%	-3	3%	-15%	i	0%
CCCCCCCC/C=C\CCCCCCCCCCCC(=O)O	x	x	x	x	x	-20%
Cc1ccc(/C=N/Nc2ncc(Cl)cc2Cl)s1	-38%	3	-9%	-12%	x	2%
COc1cccc(-c2nc(SCC(=O)NC3CCCC3)c(-c3ccc(F)cc3)[nH]2)c1	x	x	x	22%	x	8%
O=C(Nc1cccc(C(F)(F)F)c1)Nc1ccon1	-11%	-2	-2%	20µM*	i	-19%
O=C(c1ccco1)N(Cc1ccc([N+](=O)[O-])cc1)c1ccc(Br)cc1	1%	-1	14%	32µM*	i	u
N/C(=N\OC(=O)CC1CCCCC1)c1cccc(Br)c1	-34%	-5	16%	3.2µM*	i	-22%
CC(=O)c1ccc(C2CC34CNS(=O)(=O)C3CC2O4)cc1 (stereo not drawn)	x	x	x	x	x	-1%
Cc1ccc(Sc2c([N+](=O)[O-])ncn2C)cc1	0%	-3	-6%	10µM*	-110%*	u
Cc1cc(C)cc(NC(=S)NCc2ccc3[nH]c4c(c3c2)CCCC4)c1	5%	1	u	20%	i	-3%
CC(=O)C(Sc1ncnc2sc3c(c12)CCCC3)C(C)=O	u	1	29%	18µM*	i	-7%
COCCN1C(=O)C(=O)/C(=C(/O)c2cccc(S(=O)(=O)N(C)C)c2)C12C(=O)N(C)c1ccccc12 (stereo not drawn)	7%	0	-2%	8%	-108%*	-3%

Compound activity (PubChem BioAssay)
